Compound activity as filed in PubChem.
Shown is part of a subset that was picked to be rich in hits.
FBPA Giardia inh: inhibitors of Giardia lamblia fructose-1,6-bisphosphate aldolase | A8B2U2 | purified Giardia FBPA | Potency, µM (highest dose often 59.6 µM), for the others: at the highest dose activity, negative = inhibition, usual class: inhibitors | actives 0.71% (n = 290,000); note: potency is the fitted concentration of half-maximal effect; % is set by controls: 0 for no effect and ±100 for the full control effect; nearly all actives have a fitted effect of over 55% in size
Target sequence (A8B2U2 whole entry, looked up): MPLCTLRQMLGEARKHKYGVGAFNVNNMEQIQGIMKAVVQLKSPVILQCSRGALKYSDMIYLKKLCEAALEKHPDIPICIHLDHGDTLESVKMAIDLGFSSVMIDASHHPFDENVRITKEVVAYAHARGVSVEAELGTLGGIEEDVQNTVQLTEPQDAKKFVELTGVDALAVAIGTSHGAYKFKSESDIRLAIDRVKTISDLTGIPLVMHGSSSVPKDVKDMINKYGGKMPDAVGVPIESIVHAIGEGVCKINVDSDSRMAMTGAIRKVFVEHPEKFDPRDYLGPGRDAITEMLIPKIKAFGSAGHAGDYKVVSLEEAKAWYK
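Giardia FBPA (40 nM reagent) was preincubated 10 min at RT with compound (up to 57.5 uM final), then substrate plus GAPDH/TPI/NAD/arsenate coupling system with diaphorase/resazurin was added; resorufin fluorescence (525/598 nm) was read after 20 min.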
LmPK inh: inhibitors of Leishmania mexicana pyruvate kinase; Q27686; purified LmPK, Kinase-Glo ATP luminescence, 1 h; Potency, µM (top dose mostly 57.5 µM), for the others: at the highest dose activity change, negative = inhibition, usual class: inhibitors; actives 0.37% (n = 290,000); note: potency is the fitted concentration of half-maximal effect; % is set by controls: 0 for no effect and ±100 for the full control effect
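In 50 mM imidazole pH 7.2 with 7 mM MgCl2, LmPK (0.1 nM) turned over PEP (0.5 mM) and ADP (0.1 mM) for 1 h at room temperature. Luciferase read-out of ATP.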
TbPYK inhibitor: T. brucei pyruvate kinase inhibition; Q57TT1; TbPYK enzyme, Kinase-Glo Plus ATP luminescence, 45 min; Potency, µM (top dose mostly 76.8 µM), without a hit: at the highest dose activity, negative = inhibition, actives largely listed as inhibitors; actives 0.12% (n = 410,000); AID 624173; note: potency is the fitted concentration of half-maximal effect; % is set by controls: 0 for no effect and ±100 for the full control effect; nearly all actives have a fitted effect of over 50% in size
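Activity of T. brucei pyruvate kinase was followed by Kinase-Glo Plus luminescence after the enzyme reacted 45 min at room temperature with 130 uM ADP (final) and substrate. Test compounds were added before ADP at multiple concentrations.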
Shiga inhibitor: Shiga toxin inhibition. Vero cells, Shiga toxin protein synthesis inhibition reporter. inhibition, % at 38.7 µM. actives 9.2% (n = 290,000); in the data active = inhibition mostly above about 28%, no sharp cut-off; inactive = mostly below about 43%; note: 0% is about no effect
Cycloheximide cs: counter-screen hit for Shiga toxin inhibitors, cycloheximide. AID 2314. cell reporter, cycloheximide protein synthesis inhibition counterscreen. max response, %. actives 12% (n = 300,000); in the data active = max response mostly above about 13%, no sharp cut-off; inactive = mostly below about 14%; note: read at 38.3 µM for the half of the compounds with a filed dose; 0% is about no effect
RE007 growth inh: less growth of the S. pombe RE007 Vpr strain; actives 0.21% (n = 360,000); Potency, µM (series often up to 92.2 µM), inactives show at the highest dose activity change, negative = less growth, most hits filed as inhibitors; S. pombe RE007 Vpr strain, BacTiter-Glo ATP luminescence, 24 h; AID 651644; active = well fitted falling curve with a large enough effect; inconclusive = small, poorly fitted or top-dose-only effect; inactive = no such curve, though single readings can be large or run the other way; note: potency is the fitted concentration of half-maximal effect; % is set by controls: 0 for no effect and ±100 for the full control effect; nearly all actives have a fitted effect of over 50% in size
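Fission yeast strain RE007, carrying one chromosomally integrated HIV-1 vpr copy, was seeded at OD 0.01 in PMG+AL medium with 23 nL pinned compound. After 24 h at 30 °C and 99% humidity, viability was read by BacTiter-Glo luminescence.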
The depositor's hits bear a star; ? = inconclusive; . = no result shown; [ ] = remark or other dose. Unless noted, calls come from the whole dose curve; as a rule, active = well fitted curve in the direction sought with a large enough effect; inconclusive = small, poorly fitted or top-dose-only effect, or another doubt; inactive = no such curve, though single readings can be large; an effect the other way counts as inactive or inconclusive.

SMILES	FBPA Giardia inh	LmPK inh	TbPYK inhibitor	Shiga inhibitor	Cycloheximide cs	RE007 growth inh
Oc1ccc(Cl)cc1-c1cc(-c2ccco2)[nH]n1	-19%	5%	-16%	57*	30*	?
CCN1C(=O)N(CC)C(=O)C2(Cc3ccccc3N3CCN(c4ccccc4)CC32)C1=O (configuration not stated)	-14%	7%	-1%	70*	36*	0%
COc1ccc(C(=S)N2CCCCCC2)cc1	0%	6%	-16%	14	-3	-6%
O=C(NCCc1cccs1)Nc1nnc([C@H]2C[C@H](O)[C@@H](CO)O2)s1	.	.	4%	.	.	10%
Cc1c(NC(=O)Nc2ccc3c(c2)OCO3)cccc1[N+](=O)[O-]	.	-15%	-4%	77*	42*	2%
COc1ccc(CCn2c(C)cc(C(=O)COC(=O)c3ccc(NC(=O)CC#N)cc3)c2C)cc1	.	-2%	8%	-1	-4	2%
O=C1ON(Cc2ccccc2)C(c2ccccc2)N1c1ccccc1 (configuration not stated)	.	.	0%	.	.	9%
Cc1ccc(Nc2nc(N)c3ccccc3n2)cc1C	?	-17%	5%	37*	20*	-20%
Cn1cccc1-c1nc2ccccc2[nH]1	-9%	-13%	-3%	88*	31*	-3%
COC(=O)C=P(c1ccccc1)(c1ccccc1)c1ccccc1	-3%	.	.	.	.	.
O=C(CC1CCCC1)Nc1ccc(Br)cc1	-7%	2%	3%	76*	32*	-2%
Nc1nn(-c2ccccc2)nc1C(=O)OCc1ccccc1	-3%	7%	-3%	48*	27*	-15%
C[C@H]1O[C@@H](O[C@H]2[C@@H](O)C[C@H](O[C@H]3[C@@H](O)C[C@H](O[C@H]4CC[C@]5(C)C6CC[C@]7(C)[C@@H](C8=CC(=O)OC8)CC[C@]7(O)C6CC[C@@H]5C4)O[C@@H]3C)O[C@@H]2C)C[C@H](O)[C@@H]1O (some centres not stated)	0%	.	.	.	.	.
O=C(O/N=C(\c1ccccc1)c1ccncc1)c1ccccc1Cl	-1%	6%	15%	-6	-1	-17%
O=C(CC1CCCCC1)NCc1ccccc1Cl	7%	-2%	-7%	49	38*	2%
O=C(Nc1nnc(C(F)(F)F)s1)c1ccc(Br)s1	?	-2%	-9%	54*	21*	-7%
N/C(=N\OC(=O)c1cccs1)c1cccc([N+](=O)[O-])c1	-9%	-10%	-4%	85*	36*	2%
Cc1ccc(S(=O)(=O)Nc2cccc(C(=O)N3CCC(C(N)=O)CC3)c2)cc1	.	.	-4%	.	.	1%
c1ccc(-c2nc3c(ccc4ccccc43)[nH]2)nc1	-12%	-17%	-9%	94*	42*	?
Cc1ccnc(NC(=O)c2ccccc2[N+](=O)[O-])c1	1%	-13%	-3%	19	19*	-12%
Cc1cc(=O)oc2cc(OC(=O)c3ccco3)ccc12	-3%	9%	0%	-2	4	?
O=C(CCSc1ccccc1)Nc1ccc(S(=O)(=O)Nc2ncccn2)cc1	14%	-7%	4%	-10	2	-3%
Nc1c(C(O)(C(F)(F)F)C(F)(F)F)cc(C(O)(C(F)(F)F)C(F)(F)F)c2ccccc12	-16%	6%	4%	18	-1	-12%
O=C(COc1ccccc1C(=O)c1cnn(-c2ccccc2)c1)Nc1ccc2ccccc2c1	0%	-2%	-4%	20	57*	-12%
O=C(Cn1cnc2c(nc3n2CCCCC3)c1=O)Nc1ccc(F)c(Cl)c1	.	.	-2%	.	.	.
SMILES	FBPA Giardia inh	LmPK inh	TbPYK inhibitor	Shiga inhibitor	Cycloheximide cs	RE007 growth inh
c1ccc(CC2CCN(c3nc4ccccc4n4nnnc34)CC2)cc1	1%	2%	5%	17	8.5*	-4%
COc1ccc(C(=O)[C@H]2[C@H]3C(=O)N(c4ccccc4)C(=O)[C@H]3C3C=CC=NN32)cc1 (some centres not stated)	?	-2%	-13%	14	10	-22%
COc1nc(NCCO)nc(Nc2ccccc2F)n1	4%	0%	0%	83*	34*	5%
O=C(NCC1CCCO1)c1cc2ccccc2nc1Cl (configuration not stated)	9%	-3%	2%	76*	28*	12%
O=C(NC(Cc1ccccc1)c1ccc2c(c1)OCCCO2)c1ccc(F)cc1 (configuration not stated)	-6%	-1%	31%	30	20	11%
Cc1cccc(OCCSc2nnc(-c3cccs3)o2)c1	.	.	1%	.	.	.
O=C(Nc1ccccc1F)c1cccc(C(=O)Nc2ccccc2F)c1	0%	-6%	-3%	19	14	7%
O=C(Cc1ccc(Cl)cc1)NCC(c1cccs1)S(=O)(=O)c1ccccc1 (configuration not stated)	.	.	-4%	.	.	.
O=c1c2ccccc2nc2n1CCN2Cc1ccc(Cl)cc1	-3%	1%	2%	38	33*	17%
CCN1CCN(C(=O)c2cc3c(s2)-c2c(C)cccc2OC3)CC1	4%	2%	-5%	34*	29*	-3%
Cc1ccc(-c2ccc(=O)n(Cc3c(F)cccc3Cl)n2)cc1	-3%	6%	5%	10	20*	17%
COCCNCc1ccccc1[N+](=O)[O-]	.	.	-3%	.	.	-18%
CC1CCn2c(nc3cc(C(=O)NCCc4ccccc4)ccc32)C1 (configuration not stated)	.	.	0%	.	.	.
O=C(O)c1ccc(N/N=C/c2cc3ccccc3nc2Cl)cc1	2%	-6%	-7%	84*	38*	-26%
CCc1ccc(-c2nc(CS(=O)CC(=O)NCCN3CCCCCC3)c(C)o2)cc1 (configuration not stated)	-19%	-1%	-2%	22	27*	7%
O=C(CSc1nc(-c2ccccc2)ns1)N1CCOCC1	-8%	1%	-8%	91*	39*	-8%
O=C(NCC1CCCCC1)c1cc2ccccc2cc1O	.	1%	-1%	74*	32*	-7%
CC(C)Oc1ccccc1-c1nc(SCC(=O)c2ccc(F)cc2)n[nH]1	.	.	-3%	.	.	.
C[C@H](O)[C@@H]1CN2CCc3c([nH]c4ccccc34)[C@@H]2C[C@@H]1N(C)C(=O)NC1CCCCC1	.	.	-5%	.	.	14%
COc1ccc(Nc2ccc3nnc(-c4ccc(Br)cc4)n3n2)cc1	4%	0%	.	-8	-4	.
O=C(COc1ccccc1)Nc1nnc2n1CCS2	.	.	3%	.	.	.
Cc1cc2oc(=O)cc(CN3CCCCC3C)c2cc1C (configuration not stated)	-17%	-4%	-10%	1	-1	10%
CCOC1=C2CN(S(=O)(=O)c3ccc(C)cc3)[C@H](c3cccc4ccccc34)C[C@H]2[C@H]2C(=O)N(c3ccccc3)C(=O)[C@H]2C1	.	.	-1%	.	.	-2%
O=[N+]([O-])c1ccc(O)c(/C=N/Nc2nc3ccccc3[nH]2)c1	-11%	0%	-7%	9	19*	50%
O=C(COCc1cc(-c2ccc3c(c2)OCO3)on1)N1CCCCC1	.	-1%	0%	76*	68*	7%
